The values below come from PubChem BioAssay (Tox21).

The nature of experiment [1]: qHTS assay to identify small molecule agonists of the RXR signaling pathway - cell viability counter screen (AID 1159529). Also: nearly all actives have a fitted effect of over 50% in size. Also: potency is read from the fitted curve at half-maximal effect. The essentials: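 Counter screen: CellTiter-Glo luminescence. Cells: RXR-alpha-UAS-bla HEK 293T. Medium: 2% charcoal-stripped FBS. Treatment: 16 h, 37 C. Reagent incubation: 30 min, RT.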
Experiment [2] is described as follows: qHTS assay to identify small molecule antagonists of the retinoid acid receptor (RAR) signaling pathway - cell viability counter screen (AID 1159551). Also: nearly all actives have a fitted effect of over 35% in size. The method, boiled down: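 Cytotoxicity counter screen in C3RL4 cells: 6 h compound exposure with 1 uM retinol (final), viability from cellular ATP by luminescence.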
(Quantitative high-throughput screening tests each substance at several concentrations.)

The nature of experiment [3]: qHTS assay to identify small molecule antagonists of the retinoic acid receptor (RAR) signaling pathway (AID 1159552; also: nearly all actives have a fitted effect of over 50% in size; also: potency is read from the fitted curve at half-maximal effect). The method, boiled down: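 Antagonism of retinol-induced RARE reporter activity was measured in C3RL4 cells. Exposure to compounds and 1 uM final retinol lasted 6 hr at 37 C, with luminescence as endpoint.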
The nature of experiment [4]: qHTS assay to identify small molecule agonists of the retinoic acid receptor (RAR) signaling pathway (AID 1159553). Also: potency is read from the fitted curve at half-maximal effect. The essentials:
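Agonist activity was scored in C3RL4 cells bearing a retinoic acid response element luciferase construct. Cells were treated with compounds for 6 hr at 37 C, and luciferase signal was measured as luminescence.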

A short description of experiment [5]: qHTS assay to identify small molecule antagonists of the estrogen related receptor (ERR) signaling pathway from Tox21 library - cell viability counter screen (AID 1224834). Also: nearly all actives have a fitted effect of over 30% in size. Also: potency is read from the fitted curve at half-maximal effect. The method, boiled down: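 Cytotoxicity of test substances is gauged in the same ERR cells used for the antagonist screen, after 17.5 h of compound treatment at 37 C, by CellTiter-Fluor fluorescence measured after 30 min.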

Experiment [6] has as its target Luciferin 4-monooxygenase (Photinus pyralis) (UniProt P08659). Put plainly: qHTS assay to identify small molecule inhibitors of firefly luciferase (AID 1224835). Also: nearly all actives have a fitted effect of over 25% in size. Also: potency is read from the fitted curve at half-maximal effect. The essentials:
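Quantitative HTS format; KM concentrations of both substrates. Purified P. pyralis FLuc activity quantified from luminescence images.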

The nature of experiment [7]: qHTS assay to identify small molecule agonists of the constitutive androstane receptor (CAR) signaling pathway - cell viability counter screen (AID 1224836). Also: series mostly up to about 92 µM; nearly all actives have a fitted effect of over 45% in size. The essentials:
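Double-stable HepG2 hepatoma cells (hCAR plus CYP2B6-2.2kb) are treated for 23 h at 37 C with test compounds in 15-point concentration series. PK11195 at 0.75 uM final is co-added. Cell viability is quantified by CellTiter-Fluor.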

The nature of experiment [8]: qHTS assay to identify small molecule antagonists of the constitutive androstane receptor (CAR) signaling pathway - cell viability counter screen (AID 1224837). Also: series mostly up to about 92 µM; nearly all actives have a fitted effect of over 45% in size. The essentials:
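Multiplexed cytotoxicity read-out for the CAR antagonist screen: double-stable HepG2-CYP2B6-hCAR cells co-treated with 50 nM CITCO (final) and compound over 15 concentrations, incubated 23 hr, then assessed by CellTiter-Fluor fluorescence.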

Experiment [9] can be described thus: qHTS assay to identify small molecule antagonists of the estrogen related receptor signaling pathway with the pleiotropic PPARgamma coactivator (PGC) from Tox21 10K library - cell viability counter screen (AID 1224840; active = well fitted cell-killing curve with a large enough effect in the repeat runs, not every such curve was filed as active; also: nearly all actives have a fitted effect of over 40% in size; also: potency is read from the fitted curve at half-maximal effect). The essentials: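 Step one, plate 2,000 PGC/ERR cells per well; step two, incubate 6 h at 37 C/5% CO2; step three, pin-transfer compounds; step four, incubate 17.5 h; step five, add CellTiter-Fluor and read fluorescence after 30 min.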

The target of experiment [10] is Thyrotropin receptor (Homo sapiens) (UniProt P16473). Put plainly: qHTS assay to identify small molecule agonists of the thyroid stimulating hormone receptor (TSHR) signaling pathway (AID 1224843; calls by dose curve; also: nearly all actives have a fitted effect of over 45% in size). The essentials: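 Cell line HEK293 with TSHR; density 800/well. Exposure 30 min RT. Readout HTRF cAMP (cAMP-d2/anti-cAMP-cryptate), 1 h RT before reading.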
Thyrotropin receptor (Homo sapiens), sequence (P16473 whole entry, looked up): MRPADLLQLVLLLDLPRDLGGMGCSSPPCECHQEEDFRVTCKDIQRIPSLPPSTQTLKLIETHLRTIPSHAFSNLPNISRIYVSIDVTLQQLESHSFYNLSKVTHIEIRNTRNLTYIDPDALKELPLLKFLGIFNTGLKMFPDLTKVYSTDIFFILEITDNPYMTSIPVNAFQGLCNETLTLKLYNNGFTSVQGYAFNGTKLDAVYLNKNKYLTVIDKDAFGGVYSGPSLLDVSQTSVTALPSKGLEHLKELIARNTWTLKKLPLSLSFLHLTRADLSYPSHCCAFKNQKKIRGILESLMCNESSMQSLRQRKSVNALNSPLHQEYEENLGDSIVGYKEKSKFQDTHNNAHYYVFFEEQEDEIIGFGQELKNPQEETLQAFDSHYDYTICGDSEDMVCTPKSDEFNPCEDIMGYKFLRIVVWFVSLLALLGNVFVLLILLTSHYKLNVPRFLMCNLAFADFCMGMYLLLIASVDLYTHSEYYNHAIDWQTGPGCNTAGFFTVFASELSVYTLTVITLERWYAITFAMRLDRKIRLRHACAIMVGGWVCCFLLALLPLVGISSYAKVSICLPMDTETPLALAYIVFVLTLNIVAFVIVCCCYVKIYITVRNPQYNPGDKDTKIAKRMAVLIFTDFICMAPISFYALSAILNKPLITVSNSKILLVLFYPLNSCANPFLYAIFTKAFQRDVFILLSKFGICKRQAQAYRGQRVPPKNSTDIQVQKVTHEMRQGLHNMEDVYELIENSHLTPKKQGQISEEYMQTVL
The nature of experiment [11]: qHTS assay to identify small molecule antagonists of the estrogen related receptor signaling pathway with the pleiotropic PPARgamma coactivator (PGC) from Tox21 10K library (AID 1224841; call rule not given here; also: series mostly up to about 92 µM; actives are mostly falling curves and most rising ones were filed inactive; nearly all actives have a fitted effect of over 50% in size). The essentials: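 Antagonism in this quantitative HTS is taken from loss of luciferase signal in PGC/ERR cells. Cells (2,000/well) are treated with compounds in DMSO after a 6 h settling period and read by One-Glo luminescence after 18 h.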

The nature of experiment [12]: qHTS assay to identify small molecule agonists of the estrogen related receptor signaling pathway with the pleiotropic PPARgamma coactivator (PGC) from Tox21 10K library (AID 1224842). Also: nearly all actives have a fitted effect of over 15% in size. Also: potency is read from the fitted curve at half-maximal effect. The essentials:
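PGC/ERR reporter cells (NTP line) were seeded 2,000 per well, rested 6 h at 37 C/5% CO2, then pin-dosed with compounds in DMSO for 18 h at 37 C; luciferase read by One-Glo luminescence after 30 min at room temperature.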

Experiment [13] concerns the target Nuclear receptor subfamily 1 group I member 3 (Homo sapiens) (UniProt Q14994). Put plainly: qHTS assay to identify small molecule antagonists of the constitutive androstane receptor (CAR) signaling pathway (AID 1224838). Also: nearly all actives have a fitted effect of over 40% in size. The essentials: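 Compounds were titrated across 15 concentrations onto HepG2 cells double-stably expressing hCAR and a CYP2B6-2.2kb reporter, together with 50 nM CITCO (final). After 24 h at 37 C, luciferase activity was measured by luminescence.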

Experiment [14] has the same target. Put plainly: qHTS assay to identify small molecule agonists of the constitutive androstane receptor (CAR) signaling pathway (AID 1224839). Also: series mostly up to about 92 µM; nearly all actives have a fitted effect of over 15% in size. The essentials: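 Readout: firefly luciferase luminescence via ONE-Glo. System: HepG2 double-stable for hCAR and CYP2B6-2.2kb. Conditions: 15-point compound titration, PK11195 at 0.75 uM final, 24 h incubation.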

Molecules are shown by their SMILES. Records with an inconclusive call do not appear. Active and inactive are the calls of the source. Unless noted, calls follow the shape of the dose curve; as a rule, active = well fitted curve in the direction sought with a large enough effect in the repeat runs; inconclusive = weak or mixed curves; inactive = no such curve, though single readings can be large; an effect the other way counts as inactive or inconclusive.

Luciferin 4-monooxygenase (Photinus pyralis), sequence (P08659 whole entry, looked up): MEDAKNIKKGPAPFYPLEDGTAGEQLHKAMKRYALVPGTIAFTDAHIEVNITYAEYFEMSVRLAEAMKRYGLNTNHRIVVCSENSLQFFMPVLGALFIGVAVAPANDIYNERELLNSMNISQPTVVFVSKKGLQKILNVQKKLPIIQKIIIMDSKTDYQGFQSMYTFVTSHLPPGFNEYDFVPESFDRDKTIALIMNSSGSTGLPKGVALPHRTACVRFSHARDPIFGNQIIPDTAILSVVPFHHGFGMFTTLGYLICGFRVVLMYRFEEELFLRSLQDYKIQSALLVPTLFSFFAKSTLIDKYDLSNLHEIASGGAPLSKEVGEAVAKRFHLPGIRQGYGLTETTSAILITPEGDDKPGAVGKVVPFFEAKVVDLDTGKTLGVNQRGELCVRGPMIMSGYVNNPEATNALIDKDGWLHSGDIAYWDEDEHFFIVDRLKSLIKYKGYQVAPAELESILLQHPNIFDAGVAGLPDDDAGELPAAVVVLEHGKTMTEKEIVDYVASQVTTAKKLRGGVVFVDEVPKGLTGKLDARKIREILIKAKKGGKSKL
Nuclear receptor subfamily 1 group I member 3 (Homo sapiens), sequence (Q14994 whole entry, looked up): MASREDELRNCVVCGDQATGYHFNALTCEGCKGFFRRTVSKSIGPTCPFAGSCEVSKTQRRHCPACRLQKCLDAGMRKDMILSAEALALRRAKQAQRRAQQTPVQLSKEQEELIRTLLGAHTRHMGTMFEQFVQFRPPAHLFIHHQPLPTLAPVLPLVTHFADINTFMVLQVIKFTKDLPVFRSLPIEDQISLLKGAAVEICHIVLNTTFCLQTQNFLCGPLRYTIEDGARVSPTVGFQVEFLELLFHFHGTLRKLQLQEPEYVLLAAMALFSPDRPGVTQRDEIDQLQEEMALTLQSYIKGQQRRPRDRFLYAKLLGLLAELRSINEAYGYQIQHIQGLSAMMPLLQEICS

As for `CC(Cc1ccccc1)N(C)Cc1ccco1` (configuration not stated), the Potency entry in [1], in experiment [2], in experiment [3], in [4], in [5] and in experiment [6] was “inactive” throughout. The Potency result in experiment [7], in experiment [8], in experiment [9] and in [10] was “inactive” in each case.

As to `CCCN`, the Potency entry in experiment [1], in experiment [2], in experiment [3], in experiment [4], in experiment [5] and in [6] was “inactive” each time. The Potency result in experiment [7], in experiment [8], in experiment [9] and in experiment [10] was “inactive” in each case.

Take `O=NN(CCO)CCO`: the Potency entry in [1], in [2], in experiment [3], in [4], in experiment [5] and in experiment [7] was “inactive” in each case. Further, the Potency entry in [8], in experiment [9], in [11] and in [10] was “inactive” in each case.

Regarding `c1ccc2c(c1)cc1ccc3cccc4ccc2c1c34`, the Potency result in experiment [1], in experiment [2], in [3], in experiment [5] and in experiment [10] was “inactive” throughout. Further, the Potency in [4] was 11.1 µM (active); in experiment [6], 10.2 µM (active); in experiment [12] it was 22.1 µM (active).

Take `CN`: the Potency result in [1], in experiment [2], in [3], in experiment [4], in [5] and in [7] was “inactive” each time. Besides, the Potency result in [8], in experiment [13], in experiment [14], in experiment [9] and in experiment [10] was “inactive” each time.

Regarding `COCCC#N`, the Potency result in experiment [1], in [2], in experiment [3], in experiment [4], in experiment [5] and in [6] was “inactive” in each case. The Potency entry in [7], in experiment [8], in experiment [9] and in experiment [10] was “inactive” throughout.

On to `CCCCN(CCCC)C(=S)S`, for which the Potency result in experiment [1], in experiment [2], in experiment [3], in experiment [4], in [5] and in [6] was “inactive” each time. Further, the Potency entry in experiment [7], in experiment [8], in experiment [9] and in experiment [11] was “inactive” each time.

As for `CNC(=O)CSP(=O)(OC)OC`, the Potency entry in [1], in experiment [2], in [3], in experiment [4], in experiment [5] and in experiment [6] was “inactive” throughout. In addition, the Potency entry in [7], in experiment [8], in experiment [13], in [9] and in experiment [10] was “inactive” throughout.

Consider `O=C(O)CCCCCCNC1c2ccccc2CCc2ccccc21`, for which the Potency result in experiment [1], in experiment [2], in experiment [3], in experiment [4], in experiment [5] and in experiment [6] was “inactive” throughout. Further, the Potency entry in experiment [7], in [8], in [9] and in experiment [10] was “inactive” each time.

Regarding `BrCCCBr`, the Potency entry in experiment [1], in [2], in experiment [3], in [4], in [5] and in [6] was “inactive” in each case. The Potency entry in experiment [7], in experiment [8], in experiment [13], in experiment [9] and in experiment [10] was “inactive” in each case.

On to `ClC1(Cl)C2(Cl)C3(Cl)C4(Cl)C(Cl)(Cl)C5(Cl)C3(Cl)C1(Cl)C5(Cl)C24Cl` (configuration not stated), for which the Potency entry in [1], in [2], in experiment [3], in experiment [4], in [5] and in experiment [6] was “inactive” throughout. Moreover, the Potency entry in experiment [7], in experiment [8], in experiment [9], in experiment [12] and in experiment [10] was “inactive” in each case.

In the case of `CC(Cc1ccc2c(c1)OCO2)NO` (configuration not stated), the Potency entry in experiment [1], in experiment [2], in [3], in experiment [4], in [5] and in experiment [6] was “inactive” throughout. Moreover, the Potency result in experiment [7], in [8], in experiment [13], in experiment [9] and in [10] was “inactive” in each case.

In the case of `ClSC(Cl)(Cl)Cl`, the Potency entry in experiment [1], in experiment [2], in experiment [3], in [4], in experiment [5] and in experiment [7] was “inactive” throughout. Also, the Potency entry in experiment [8], in experiment [13], in experiment [14], in [9], in experiment [11] and in experiment [12] was “inactive” each time. Moreover, the Potency entry in [10] is “inactive”.

In the case of `Oc1cccc(Cl)c1Cl`, the Potency in [1] was 49.2 µM (active). The Potency result in [2], in experiment [3], in experiment [4], in experiment [5], in experiment [7] and in experiment [8] was “inactive” in each case. For the same compound, the Potency result in [13], in experiment [14], in experiment [9] and in experiment [10] was “inactive” throughout.

Turning to `FC(F)C(F)(F)OCC(Cn1cncn1)c1ccc(Cl)cc1Cl` (configuration not stated), the Potency in experiment [1] was 48.7 µM (active); in [3] it was 24.2 µM (active); in experiment [5] it was 43 µM (active); in [9], 60.8 µM (active). Further, the Potency entry in experiment [2], in experiment [4] and in experiment [6] was “inactive” throughout.

In the case of `CN(C)CCc1c[nH]c2ccccc12`, the Potency entry in experiment [1], in [2], in [3], in experiment [4], in experiment [5] and in experiment [6] was “inactive” throughout. In addition, the Potency entry in experiment [7], in experiment [8], in experiment [13], in experiment [9] and in experiment [10] was “inactive” each time.

In the case of `CN1[C@@H]2CC[C@H]1CC(O)C2` (some centres not stated), the Potency result in [1], in [2], in [3], in experiment [4], in experiment [5] and in [7] was “inactive” throughout. Moreover, the Potency result in [8], in experiment [13], in experiment [14] and in experiment [9] was “inactive” throughout.

In the case of `S=C=Nc1ccccc1`, the Potency entry in [1], in [2], in [3], in experiment [5], in experiment [7] and in experiment [8] was “inactive” in each case. The Potency result in experiment [13] and in experiment [9] was “inactive” each time. The Potency in experiment [4] is 70.8 µM (active).

In the case of `C[N+]1(C)[C@@H]2CC[C@H]1CC(OC(=O)C(CO)c1ccccc1)C2` (some centres not stated), the Potency entry in experiment [1], in experiment [2], in experiment [3], in experiment [4], in experiment [5] and in [6] was “inactive” throughout. Further, the Potency entry in [7], in experiment [8], in experiment [9] and in [10] was “inactive” in each case.

With `Oc1ccc([C@H]2CNCc3c2ccc(O)c3O)cc1O`, the Potency result in experiment [1], in experiment [2], in experiment [3], in experiment [5], in experiment [7] and in experiment [8] was “inactive” in each case. The Potency entry in [13], in experiment [14], in experiment [9] and in experiment [12] was “inactive” in each case. For the same compound, the Potency in experiment [4] is 23.7 µM (active).

Consider `CN1C(=O)[C@@H](NC(=O)c2cc3ccccc3[nH]2)N=C(c2ccccc2)c2ccccc21`, for which the Potency result in experiment [1], in experiment [2], in experiment [3], in experiment [4], in experiment [6] and in experiment [7] was “inactive” in each case. The Potency result in experiment [8], in experiment [13], in [14], in experiment [9], in [12] and in [10] was “inactive” throughout.

In the case of `ClC(Cl)C(Cl)(Cl)Cl`, the Potency result in [1], in experiment [2], in experiment [3], in experiment [4], in experiment [5] and in [6] was “inactive” each time. In addition, the Potency entry in experiment [7], in [8], in [9] and in experiment [10] was “inactive” throughout.

On to `N#Cc1ccc(N(CC(N)=O)CC(F)(F)F)cc1C(F)(F)F`, for which the Potency entry in experiment [1], in experiment [2], in experiment [3], in experiment [4], in experiment [5] and in [6] was “inactive” each time. Besides, the Potency entry in experiment [7], in experiment [8], in experiment [9] and in experiment [10] was “inactive” in each case.
